Assay results as given in PubChem BioAssay (NCATS).
Inconclusive results are not listed. Active and inactive are the calls of the source. Calls follow the shape of the dose curve; as a rule, active = well fitted inhibition curve with a large enough effect; inconclusive = small, poorly fitted or top-dose-only effect; inactive = flat fitted curve, though single readings scatter.

Assays:
Experiment in all cases: qHTS profiling for inhibitors of Plasmodium falciparum proliferation (AID 504749); also: nearly all actives have a fitted effect of over 60% in size
Conditions in all cases: P. falciparum in erythrocytes, SYBR Green DNA, 72 h; series mostly up to 28.7 µM
CP247 = test system: CP247
Summary of the method: (§1)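 Parasite proliferation within erythrocytes, 72 h exposure. Endpoint: SYBR Green I fluorescence after overnight lysis at room temperature. Controls: 0.29 uM artemisinin, DMSO.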

CP250 = test system: CP250
Summary of the method: as §1

CP252 = test system: CP252
Summary of the method: as §1

CP256 = test system: CP256
Summary of the method: as §1

CP260 = test system: CP260
Summary of the method: as §1

CP262 = test system: CP262
Summary of the method: as §1

CP265 = test system: CP265
Summary of the method: as §1

CP266 = test system: CP266
Summary of the method: as §1

CP268 = test system: CP268
Summary of the method: as §1

CP269 = test system: CP269
Summary of the method: as §1

CP286 = test system: CP286
Summary of the method: as §1

CP291 = test system: CP291
Summary of the method: as §1

CP297 = test system: CP297
Summary of the method: as §1

CP305 = test system: CP305
Summary of the method: as §1

CP315 = test system: CP315
Summary of the method: as §1

CP325 = test system: CP325
Summary of the method: as §1

CP329 = test system: CP329
Summary of the method: as §1

CP335 = test system: CP335
Summary of the method: as §1

DFO2036 = test system: DFO2036
Summary of the method: as §1

DIV14 = test system: DIV14
Summary of the method: as §1

Measured: Potency
Potency is read from the fitted curve at half-maximal effect.

O=C(O)CN(CCN(CC(=O)O)CC(=O)O)CC(=O)O
inactive: all assays above

Cc1ccccc1
inactive: all assays above

CC1=C(/C=C/C(C)=C/C=C/C(C)=C/C=C/C=C(C)/C=C/C=C(C)/C=C/C2=C(C)CCCC2(C)C)C(C)(C)CCC1
not listed: CP266
inactive: all other assays above

CCOc1ccc2c(c1)C(C)=CC(C)(C)N2
not listed: CP265 | CP335
inactive: all other assays above

CCCCCCCCCCCC[n+]1ccc2ccccc2c1
active: CP247 0.891 µM | CP250 1.12 µM | CP252 0.708 µM | CP256 0.562 µM | CP260 0.631 µM | CP262 0.379 µM | CP265 1.12 µM | CP266 1.69 µM | CP268 1.35 µM | CP269 0.757 µM | CP286 0.224 µM | CP291 1.2 µM | CP297 1.07 µM | CP305 0.757 µM | CP315 1.07 µM | CP325 1.2 µM | CP329 0.601 µM | CP335 0.953 µM | DFO2036 0.562 µM | DIV14 0.757 µM

O=C(COc1ccc(Cl)cc1)OCCNC12CC3CC(CC(C3)C1)C2
not listed: CP297
inactive: all other assays above

NC(=O)c1ncn(C2OC(CO)C(O)C2O)n1 (centres undefined)
not listed: CP291
inactive: all other assays above

CC[N+](C)(C)Cc1ccccc1Br
inactive: all assays above

CCCCCCCC(=O)O
not listed: CP291
inactive: all other assays above

COc1ccc2c3c1O[C@H]1C[C@@H](O)C=C[C@@]31CCN(C)C2
inactive: all assays above

Oc1cc(O)c2c(c1)OC(c1ccc(O)c(O)c1)C(O)C2 (centres undefined)
not listed: CP335
inactive: all other assays above

O=C(O)CCC(=O)C(=O)O
not listed: CP291
inactive: all other assays above

COC(F)(F)C(Cl)Cl
inactive: all assays above

COC(=O)[C@H]1[C@H]2CC3c4[nH]c5ccccc5c4CCN3C[C@@H]2CC[C@@H]1O (some centres undefined)
inactive: CP247 | CP250 | CP252 | CP256 | CP260 | CP265 | CP286 | DFO2036

COC(=O)C1=C(C#N)NC(C)=C(C(=O)OC(C)C)C1c1cccc([N+](=O)[O-])c1 (centres undefined)
active: CP247 8.91 µM | CP256 7.94 µM | CP260 11.2 µM | CP265 10 µM | CP269 13.5 µM | CP286 10 µM | CP291 16.9 µM | CP297 13.5 µM | CP305 13.5 µM | CP329 15.1 µM | CP335 8.49 µM | DFO2036 12.6 µM | DIV14 7.57 µM

CC[C@@]1(O)C(=O)OCc2c1cc1n(c2=O)Cc2cc3c([N+](=O)[O-])cccc3nc2-1
active: CP247 11.2 µM | CP250 12.6 µM | CP256 11.2 µM | CP260 3.55 µM | CP265 7.94 µM | CP269 10.7 µM | CP286 4.47 µM | CP291 12 µM | CP297 12 µM | CP305 8.49 µM | CP329 12 µM | CP335 4.78 µM | DFO2036 5.01 µM

C=C1C(=CC=C2CCC[C@@]3(C)[C@@H]2CC[C@H]3[C@H](C)CCCC(C)C)C[C@@H](O)C[C@@H]1O
active: CP265 11.2 µM
not listed: CP247 | CP250 | CP252 | CP256 | CP260 | CP286 | CP335 | DFO2036
inactive: all other assays above

CCCCCCOc1ccc(C(=N)N(CCCC)CCCC)c2ccccc12
active: CP247 10 µM | CP250 8.91 µM | CP252 10 µM | CP260 4.47 µM | CP286 2.82 µM | CP297 16.9 µM | CP335 8.49 µM | DIV14 12 µM

CCCCCC(CC)COC(=O)CC(C(=O)OCC(CC)CCCC)S(=O)(=O)O (centres undefined)
inactive: CP250 | CP252 | CP256 | CP260 | CP265 | CP286 | DFO2036
active: CP247 11.2 µM

CC1=C(/C=C/C(C)=C/C=C/C(C)=C/CO)C(C)(C)CCC1
active: CP252 10 µM | DIV14 12 µM
inactive: CP262 | CP266 | CP268 | CP291 | CP297 | CP305 | CP315 | CP325 | CP329

NC1C2CN(c3nc4c(cc3F)c(=O)c(C(=O)O)cn4-c3ccc(F)cc3F)CC12 (centres undefined)
active: CP269 6.75 µM | CP335 6.01 µM

CC(=O)Oc1cc(C)c(OC(C)=O)c2ccccc12
active: CP250 7.94 µM | CP256 10 µM | CP262 13.5 µM | CP325 15.1 µM | DIV14 6.01 µM

CC(C)=O
not listed: CP256 | CP265 | CP268
inactive: all other assays above

C#C[C@]1(O)CC[C@H]2[C@@H]3CCC4=CCCC[C@@H]4[C@H]3C(=C)C[C@@]21CC
inactive: CP260 | CP262 | CP266 | CP269 | CP291 | CP297 | CP315 | CP325 | CP329 | DIV14

CC1=C(/C=C/C(C)=C/C=C/C(C)=C/C=C/C=C(C)/C=C/C=C(C)/C=C/C2=C(C)C(=O)CCC2(C)C)C(C)(C)CCC1=O
not listed: CP256 | DIV14
inactive: all other assays above

CN(C)CCCN1c2ccccc2C(C)(C)c2ccccc21
active: DIV14 8.49 µM
not listed: CP247 | CP250 | CP256 | CP265 | CP266 | CP268 | CP291 | CP335
inactive: all other assays above

CCN(CC)CCOc1ccc(-c2nc3cc(Cl)ccc3s2)cc1
not listed: CP247 | CP260 | CP268 | CP286 | CP335 | DFO2036 | DIV14
inactive: all other assays above

Clc1cc(Cl)c(OCC#CI)cc1Cl
active: CP247 7.08 µM | CP250 11.2 µM | CP265 10 µM | CP291 8.49 µM | DIV14 9.53 µM
inactive: CP315

Cc1cn([C@H]2C[C@H](O)[C@@H](CO)O2)c(=O)[nH]c1=O
not listed: CP260
inactive: all other assays above

CCCCC(CC)COC(=O)CC(C(=O)OCC(CC)CCCC)S(=O)(=O)O (centres undefined)
not listed: CP247 | CP250 | CP252 | CP256 | CP260 | CP265 | CP286 | DFO2036
inactive: all other assays above

CCOC(=O)C1=C(C)NC(C)=C(C(=O)OCC)C1c1ccccc1C=CC(=O)OC(C)(C)C
active: CP252 10 µM | CP262 12 µM | CP265 10 µM | CP269 15.1 µM | CP291 12 µM | CP297 16.9 µM | CP315 10.7 µM | CP325 12 µM | CP335 10.7 µM | DFO2036 11.2 µM | DIV14 12 µM
inactive: CP256

O=C1CSC2(CCN(CCCN3c4ccccc4Sc4ccc(Cl)cc43)CC2)N1
active: CP291 13.5 µM | DIV14 15.1 µM
inactive: CP250 | CP256 | CP262

CCOc1ccc(N=Nc2ccc(N)cc2N)cc1
not listed: CP247 | DIV14
inactive: all other assays above

COc1cc(-c2ccc(-[n+]3nc(-c4ccccc4)nn3-c3ccc([N+](=O)[O-])cc3)c(OC)c2)ccc1-[n+]1nc(-c2ccccc2)nn1-c1ccc([N+](=O)[O-])cc1
inactive: CP262
active: CP247 11.2 µM | CP252 8.91 µM | CP260 12.6 µM | CP268 16.9 µM | CP297 16.9 µM | CP329 15.1 µM | DIV14 12 µM

CN1C(=O)CN2CCc3ccccc3C2c2cc(Cl)ccc21 (centres undefined)
not listed: CP260 | DIV14
inactive: all other assays above

CC(C)N=c1cc2n(-c3ccc(Cl)cc3)c3ccccc3nc-2cc1Nc1ccc(Cl)cc1
active: CP286 3.55 µM | CP335 1.81 µM
not listed: CP260 | CP266 | DIV14
inactive: all other assays above

COC(C(=O)C(O)C(C)O)C1Cc2cc3cc(OC4CC(OC5CC(O)C(O)C(C)O5)C(O)C(C)O4)c(C)c(O)c3c(O)c2C(=O)C1OC1CC(OC2CC(OC3CC(C)(O)C(O)C(C)O3)C(O)C(C)O2)C(O)C(C)O1 (centres undefined)
active: CP250 0.251 µM | CP252 0.251 µM | CP256 0.316 µM | CP260 0.126 µM | CP262 2.13 µM | CP265 0.355 µM | CP266 2.13 µM | CP268 1.69 µM | CP269 1.9 µM | CP286 0.126 µM | CP291 1.69 µM | CP297 2.39 µM | CP305 1.51 µM | CP315 3.79 µM | CP325 3.01 µM | CP329 2.13 µM | CP335 0.379 µM | DFO2036 0.141 µM | DIV14 1.51 µM

C[C@]12CCC(=O)C=C1CC[C@@H]1[C@@H]2[C@@H](O)C[C@@]2(C)[C@H]1CC[C@]2(O)C(=O)COP(=O)(O)O
not listed: CP247
inactive: all other assays above

CCCCC(=O)O[C@]1(C(=O)CO)[C@H](C)C[C@H]2[C@@H]3CCC4=CC(=O)C=C[C@]4(C)[C@@]3(F)[C@@H](O)C[C@@]21C
not listed: CP260 | CP335 | DFO2036 | DIV14
inactive: all other assays above

O=S(=O)(O)c1cc(O)c2c(N=Nc3ccc(Nc4ccccc4)c4c(S(=O)(=O)O)cccc34)cc(S(=O)(=O)O)cc2c1
inactive: CP268 | CP315 | CP325 | CP329 | CP335

O=CCCCC=O
not listed: CP260 | CP335
inactive: all other assays above

O=C(Nc1ccc(Br)cc1)c1cc(Br)c(Br)s1
active: CP268 12 µM | CP305 16.9 µM | DIV14 10.7 µM
inactive: CP250 | CP262

CCOC(=O)C1=CC2(CC)CCCN3CCc4c(n1c1ccccc41)C32 (centres undefined)
active: CP252 11.2 µM | CP256 6.31 µM | CP265 11.2 µM | CP286 11.2 µM | DFO2036 11.2 µM

O=C(Nc1cccc(C(F)(F)F)c1)c1cc(Br)cc(Br)c1O
active: CP247 8.91 µM | CP291 12 µM | CP315 15.1 µM | DFO2036 10 µM | DIV14 13.5 µM
